In the supplement of paper PMC11732987, “Enantioselective OTUD7B fragment discovery through chemoproteomics screening and high-throughput optimisation” (Communications Chemistry, 2025):

Key:
Assay in all cases: log2 ratio of Biotin-Ahx-Ub-VS probe labelling (fragment/DMSO); higher = less target engagement (more negative = stronger competition), active = hit call of the paper (q ≤ 0.05, log2 ratio ≤ -1)
Conditions in all cases: compound concentration: 200 uM; treatment time: 3 h
USP42 = biological target: T1, USP42 (UniProt Q9H9J4)
T1 sequence (whole entry): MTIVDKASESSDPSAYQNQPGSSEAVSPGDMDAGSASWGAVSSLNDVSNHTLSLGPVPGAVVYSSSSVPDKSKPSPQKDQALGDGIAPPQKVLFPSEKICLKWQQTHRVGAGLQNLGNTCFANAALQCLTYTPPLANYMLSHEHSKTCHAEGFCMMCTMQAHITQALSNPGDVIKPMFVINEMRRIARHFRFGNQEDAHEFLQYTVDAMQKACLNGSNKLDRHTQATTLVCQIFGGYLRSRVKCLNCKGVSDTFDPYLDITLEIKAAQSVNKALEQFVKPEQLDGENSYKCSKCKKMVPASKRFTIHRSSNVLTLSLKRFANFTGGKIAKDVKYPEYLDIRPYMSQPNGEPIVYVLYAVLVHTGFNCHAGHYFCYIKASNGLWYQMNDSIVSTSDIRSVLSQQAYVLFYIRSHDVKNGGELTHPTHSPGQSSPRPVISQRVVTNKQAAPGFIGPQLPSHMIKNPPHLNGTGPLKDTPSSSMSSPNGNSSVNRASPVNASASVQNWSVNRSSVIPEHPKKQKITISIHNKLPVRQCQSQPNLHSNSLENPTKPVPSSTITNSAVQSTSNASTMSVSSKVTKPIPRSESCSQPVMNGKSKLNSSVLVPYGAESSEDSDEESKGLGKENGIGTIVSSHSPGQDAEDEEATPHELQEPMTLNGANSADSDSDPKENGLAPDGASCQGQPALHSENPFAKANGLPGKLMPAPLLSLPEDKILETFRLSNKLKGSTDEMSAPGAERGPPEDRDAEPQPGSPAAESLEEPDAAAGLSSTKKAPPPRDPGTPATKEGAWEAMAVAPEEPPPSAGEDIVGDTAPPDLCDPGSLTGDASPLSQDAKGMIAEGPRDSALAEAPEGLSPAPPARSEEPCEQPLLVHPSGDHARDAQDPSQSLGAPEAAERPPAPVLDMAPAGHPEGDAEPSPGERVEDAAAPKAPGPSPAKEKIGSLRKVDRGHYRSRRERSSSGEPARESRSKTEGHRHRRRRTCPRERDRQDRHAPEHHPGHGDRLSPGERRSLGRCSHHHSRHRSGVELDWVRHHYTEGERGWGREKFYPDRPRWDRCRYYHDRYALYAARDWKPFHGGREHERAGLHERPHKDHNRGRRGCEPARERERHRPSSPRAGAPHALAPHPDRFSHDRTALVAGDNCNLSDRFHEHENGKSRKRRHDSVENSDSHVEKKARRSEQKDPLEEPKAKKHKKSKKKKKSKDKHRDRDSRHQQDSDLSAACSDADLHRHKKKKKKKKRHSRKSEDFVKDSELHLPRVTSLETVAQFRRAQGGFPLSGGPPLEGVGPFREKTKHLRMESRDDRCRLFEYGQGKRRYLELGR
In short: (§1)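 Labelled DUBs from HEK293T lysate were NeutrAvidin-enriched, digested with LysC and trypsin, and run by diaPASEF LC-MS/MS. Before that, each 495 µg sample in Tris/CHAPS/IGEPAL buffer with protease inhibitors was treated in triplicate with fragment at 200 µM or vehicle for 3 h, then with Biotin-Ahx-Ub-VS at 0.5 µM final for 1 h. Values are average log2 ratios of fragment over vehicle by unpaired t-test, based on global-median-normalised Spectronaut label-free quantities from proteins with ≥2 unique peptides.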

USP46 = USP46 (UniProt P62068)
USP46, sequence (P62068 whole entry): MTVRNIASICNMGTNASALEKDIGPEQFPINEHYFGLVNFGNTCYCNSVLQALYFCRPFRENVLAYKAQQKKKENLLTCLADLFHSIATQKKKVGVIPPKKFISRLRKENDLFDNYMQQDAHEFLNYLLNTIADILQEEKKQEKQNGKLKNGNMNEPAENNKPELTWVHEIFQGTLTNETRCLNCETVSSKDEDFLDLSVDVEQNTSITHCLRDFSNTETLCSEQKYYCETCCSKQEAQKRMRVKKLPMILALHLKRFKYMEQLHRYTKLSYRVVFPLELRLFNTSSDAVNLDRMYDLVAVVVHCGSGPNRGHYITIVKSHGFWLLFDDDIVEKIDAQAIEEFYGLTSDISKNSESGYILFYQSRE
In short: as §1

USP47 = biological target: T2, USP47 (UniProt Q96K76)
T2 sequence (whole entry): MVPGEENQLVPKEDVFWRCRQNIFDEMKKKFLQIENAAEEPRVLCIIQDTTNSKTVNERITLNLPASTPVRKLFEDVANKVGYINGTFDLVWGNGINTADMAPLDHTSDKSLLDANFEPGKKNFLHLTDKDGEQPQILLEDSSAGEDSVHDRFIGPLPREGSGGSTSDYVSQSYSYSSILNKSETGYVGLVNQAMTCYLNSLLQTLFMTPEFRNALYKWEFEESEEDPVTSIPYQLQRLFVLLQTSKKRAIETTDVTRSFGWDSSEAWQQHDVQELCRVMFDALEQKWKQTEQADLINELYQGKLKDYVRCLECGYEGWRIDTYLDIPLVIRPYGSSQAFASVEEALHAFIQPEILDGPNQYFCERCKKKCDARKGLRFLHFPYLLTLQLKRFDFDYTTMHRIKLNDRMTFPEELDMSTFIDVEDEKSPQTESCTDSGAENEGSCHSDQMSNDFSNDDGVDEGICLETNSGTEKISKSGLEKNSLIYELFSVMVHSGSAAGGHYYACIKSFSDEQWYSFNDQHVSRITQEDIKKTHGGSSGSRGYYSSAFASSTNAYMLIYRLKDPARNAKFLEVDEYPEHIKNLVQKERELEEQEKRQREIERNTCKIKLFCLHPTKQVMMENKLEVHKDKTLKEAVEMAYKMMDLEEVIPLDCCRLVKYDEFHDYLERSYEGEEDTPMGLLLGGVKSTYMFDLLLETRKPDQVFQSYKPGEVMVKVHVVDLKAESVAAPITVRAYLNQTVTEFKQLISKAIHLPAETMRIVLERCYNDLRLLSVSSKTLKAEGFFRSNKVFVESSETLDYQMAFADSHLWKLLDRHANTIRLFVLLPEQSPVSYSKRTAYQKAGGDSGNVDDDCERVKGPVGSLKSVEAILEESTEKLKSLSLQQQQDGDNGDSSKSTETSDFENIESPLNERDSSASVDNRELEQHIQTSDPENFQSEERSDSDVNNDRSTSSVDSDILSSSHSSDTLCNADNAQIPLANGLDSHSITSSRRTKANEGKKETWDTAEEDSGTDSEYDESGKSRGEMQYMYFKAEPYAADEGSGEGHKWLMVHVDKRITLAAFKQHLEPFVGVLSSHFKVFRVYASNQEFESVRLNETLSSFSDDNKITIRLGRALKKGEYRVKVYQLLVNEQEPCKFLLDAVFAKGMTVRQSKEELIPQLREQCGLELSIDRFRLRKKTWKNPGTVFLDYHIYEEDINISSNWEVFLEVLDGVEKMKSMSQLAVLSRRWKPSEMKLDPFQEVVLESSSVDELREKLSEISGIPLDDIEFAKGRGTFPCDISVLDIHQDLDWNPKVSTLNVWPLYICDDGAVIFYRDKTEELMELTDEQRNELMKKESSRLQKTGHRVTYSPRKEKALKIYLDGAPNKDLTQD
In short: as §1

USP48 = biological target: T3, USP48 (UniProt Q86UV5)
T3 sequence (whole entry): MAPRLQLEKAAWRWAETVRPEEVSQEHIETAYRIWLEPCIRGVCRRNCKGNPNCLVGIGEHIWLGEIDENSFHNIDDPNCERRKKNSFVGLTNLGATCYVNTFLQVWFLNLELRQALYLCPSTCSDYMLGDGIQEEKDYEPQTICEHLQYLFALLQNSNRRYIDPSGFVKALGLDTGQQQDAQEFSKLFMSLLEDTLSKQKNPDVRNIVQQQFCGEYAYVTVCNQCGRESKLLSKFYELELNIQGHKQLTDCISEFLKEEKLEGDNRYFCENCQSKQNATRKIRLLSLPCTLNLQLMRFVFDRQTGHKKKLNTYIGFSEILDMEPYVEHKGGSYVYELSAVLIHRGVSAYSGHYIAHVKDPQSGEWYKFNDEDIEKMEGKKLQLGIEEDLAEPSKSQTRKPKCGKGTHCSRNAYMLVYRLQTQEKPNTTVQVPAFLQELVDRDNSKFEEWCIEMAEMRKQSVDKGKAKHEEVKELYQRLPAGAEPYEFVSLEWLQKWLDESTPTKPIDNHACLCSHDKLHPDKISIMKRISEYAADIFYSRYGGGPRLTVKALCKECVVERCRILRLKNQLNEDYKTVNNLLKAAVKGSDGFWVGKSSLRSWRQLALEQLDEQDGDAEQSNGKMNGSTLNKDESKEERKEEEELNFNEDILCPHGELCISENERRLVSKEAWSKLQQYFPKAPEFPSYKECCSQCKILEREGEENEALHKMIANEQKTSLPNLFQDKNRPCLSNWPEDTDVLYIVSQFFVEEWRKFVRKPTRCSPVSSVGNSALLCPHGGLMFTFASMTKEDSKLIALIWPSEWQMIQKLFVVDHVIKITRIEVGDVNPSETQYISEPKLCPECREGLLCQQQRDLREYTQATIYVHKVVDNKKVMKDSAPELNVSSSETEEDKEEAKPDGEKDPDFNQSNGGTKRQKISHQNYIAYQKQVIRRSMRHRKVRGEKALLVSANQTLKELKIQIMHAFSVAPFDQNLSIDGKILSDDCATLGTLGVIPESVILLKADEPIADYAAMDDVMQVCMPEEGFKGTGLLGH
In short: as §1

USP5 = biological target: T4, USP5 (UniProt P45974)
T4 sequence (whole entry): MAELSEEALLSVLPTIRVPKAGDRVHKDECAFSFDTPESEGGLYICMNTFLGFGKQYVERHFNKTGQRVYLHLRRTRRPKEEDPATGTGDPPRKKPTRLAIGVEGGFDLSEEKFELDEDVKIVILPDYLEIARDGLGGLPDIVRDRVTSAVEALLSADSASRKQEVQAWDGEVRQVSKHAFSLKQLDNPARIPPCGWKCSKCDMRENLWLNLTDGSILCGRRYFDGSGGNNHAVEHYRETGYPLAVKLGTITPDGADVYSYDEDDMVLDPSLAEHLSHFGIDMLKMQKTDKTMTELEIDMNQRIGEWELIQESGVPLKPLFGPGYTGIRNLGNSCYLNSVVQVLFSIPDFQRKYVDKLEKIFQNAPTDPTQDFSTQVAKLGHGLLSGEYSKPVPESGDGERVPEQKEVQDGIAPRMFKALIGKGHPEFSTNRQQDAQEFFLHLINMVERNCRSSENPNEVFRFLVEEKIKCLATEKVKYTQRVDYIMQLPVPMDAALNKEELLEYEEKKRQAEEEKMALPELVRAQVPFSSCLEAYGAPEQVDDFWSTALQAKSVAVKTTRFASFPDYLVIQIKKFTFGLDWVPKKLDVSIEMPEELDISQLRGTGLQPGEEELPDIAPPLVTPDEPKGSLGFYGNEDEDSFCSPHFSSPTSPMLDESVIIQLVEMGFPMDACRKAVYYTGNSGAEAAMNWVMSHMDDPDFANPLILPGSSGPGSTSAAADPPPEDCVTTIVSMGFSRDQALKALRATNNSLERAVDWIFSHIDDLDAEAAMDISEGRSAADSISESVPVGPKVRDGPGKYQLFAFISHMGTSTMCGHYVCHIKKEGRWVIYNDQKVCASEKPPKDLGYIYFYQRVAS
In short: as §1

USP54 = USP54 (UniProt Q70EL1)
USP54, sequence (Q70EL1 whole entry): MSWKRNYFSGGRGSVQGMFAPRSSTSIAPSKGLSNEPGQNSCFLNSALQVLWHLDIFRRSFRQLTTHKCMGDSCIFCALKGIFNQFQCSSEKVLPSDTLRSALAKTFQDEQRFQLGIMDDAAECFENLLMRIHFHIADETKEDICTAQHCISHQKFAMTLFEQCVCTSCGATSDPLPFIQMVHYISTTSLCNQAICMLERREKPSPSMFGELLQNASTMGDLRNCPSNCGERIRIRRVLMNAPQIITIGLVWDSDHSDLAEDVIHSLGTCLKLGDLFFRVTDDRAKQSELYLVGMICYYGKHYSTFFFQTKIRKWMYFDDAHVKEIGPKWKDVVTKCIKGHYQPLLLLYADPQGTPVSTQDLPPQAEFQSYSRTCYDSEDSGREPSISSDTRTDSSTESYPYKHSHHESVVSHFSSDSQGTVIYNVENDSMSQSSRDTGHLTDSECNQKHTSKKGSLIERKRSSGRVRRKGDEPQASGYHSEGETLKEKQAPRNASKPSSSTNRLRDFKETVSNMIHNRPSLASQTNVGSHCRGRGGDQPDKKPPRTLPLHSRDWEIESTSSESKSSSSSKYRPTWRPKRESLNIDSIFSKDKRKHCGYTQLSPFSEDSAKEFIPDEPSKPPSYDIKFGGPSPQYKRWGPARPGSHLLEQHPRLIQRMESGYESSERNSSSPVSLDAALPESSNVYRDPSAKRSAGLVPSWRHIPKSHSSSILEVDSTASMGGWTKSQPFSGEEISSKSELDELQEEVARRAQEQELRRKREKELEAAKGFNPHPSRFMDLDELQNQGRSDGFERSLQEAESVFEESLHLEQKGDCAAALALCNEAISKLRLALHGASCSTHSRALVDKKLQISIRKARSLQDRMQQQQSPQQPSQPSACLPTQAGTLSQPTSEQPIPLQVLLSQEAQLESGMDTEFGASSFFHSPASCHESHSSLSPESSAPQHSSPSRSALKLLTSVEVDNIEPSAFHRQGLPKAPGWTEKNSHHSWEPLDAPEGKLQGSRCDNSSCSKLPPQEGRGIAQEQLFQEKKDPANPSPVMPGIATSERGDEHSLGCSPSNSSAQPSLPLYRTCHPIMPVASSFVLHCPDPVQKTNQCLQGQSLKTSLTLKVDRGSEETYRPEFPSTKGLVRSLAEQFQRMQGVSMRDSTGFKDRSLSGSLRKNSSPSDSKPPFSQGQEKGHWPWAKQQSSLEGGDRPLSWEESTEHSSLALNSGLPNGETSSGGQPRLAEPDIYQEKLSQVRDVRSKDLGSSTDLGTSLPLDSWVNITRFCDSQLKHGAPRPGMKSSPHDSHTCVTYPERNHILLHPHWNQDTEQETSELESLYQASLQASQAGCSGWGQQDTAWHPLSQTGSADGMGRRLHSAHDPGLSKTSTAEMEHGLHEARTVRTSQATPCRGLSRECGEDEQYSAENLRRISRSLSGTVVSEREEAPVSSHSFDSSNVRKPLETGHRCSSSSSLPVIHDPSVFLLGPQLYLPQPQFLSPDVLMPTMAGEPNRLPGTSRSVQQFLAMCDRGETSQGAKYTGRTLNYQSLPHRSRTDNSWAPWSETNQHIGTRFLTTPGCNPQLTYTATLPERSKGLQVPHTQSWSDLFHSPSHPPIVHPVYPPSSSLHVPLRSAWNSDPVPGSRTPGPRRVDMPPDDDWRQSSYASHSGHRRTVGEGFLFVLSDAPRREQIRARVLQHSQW
In short: as §1

USP7 = USP7 (UniProt Q93009)
USP7, sequence (Q93009 whole entry, looked up): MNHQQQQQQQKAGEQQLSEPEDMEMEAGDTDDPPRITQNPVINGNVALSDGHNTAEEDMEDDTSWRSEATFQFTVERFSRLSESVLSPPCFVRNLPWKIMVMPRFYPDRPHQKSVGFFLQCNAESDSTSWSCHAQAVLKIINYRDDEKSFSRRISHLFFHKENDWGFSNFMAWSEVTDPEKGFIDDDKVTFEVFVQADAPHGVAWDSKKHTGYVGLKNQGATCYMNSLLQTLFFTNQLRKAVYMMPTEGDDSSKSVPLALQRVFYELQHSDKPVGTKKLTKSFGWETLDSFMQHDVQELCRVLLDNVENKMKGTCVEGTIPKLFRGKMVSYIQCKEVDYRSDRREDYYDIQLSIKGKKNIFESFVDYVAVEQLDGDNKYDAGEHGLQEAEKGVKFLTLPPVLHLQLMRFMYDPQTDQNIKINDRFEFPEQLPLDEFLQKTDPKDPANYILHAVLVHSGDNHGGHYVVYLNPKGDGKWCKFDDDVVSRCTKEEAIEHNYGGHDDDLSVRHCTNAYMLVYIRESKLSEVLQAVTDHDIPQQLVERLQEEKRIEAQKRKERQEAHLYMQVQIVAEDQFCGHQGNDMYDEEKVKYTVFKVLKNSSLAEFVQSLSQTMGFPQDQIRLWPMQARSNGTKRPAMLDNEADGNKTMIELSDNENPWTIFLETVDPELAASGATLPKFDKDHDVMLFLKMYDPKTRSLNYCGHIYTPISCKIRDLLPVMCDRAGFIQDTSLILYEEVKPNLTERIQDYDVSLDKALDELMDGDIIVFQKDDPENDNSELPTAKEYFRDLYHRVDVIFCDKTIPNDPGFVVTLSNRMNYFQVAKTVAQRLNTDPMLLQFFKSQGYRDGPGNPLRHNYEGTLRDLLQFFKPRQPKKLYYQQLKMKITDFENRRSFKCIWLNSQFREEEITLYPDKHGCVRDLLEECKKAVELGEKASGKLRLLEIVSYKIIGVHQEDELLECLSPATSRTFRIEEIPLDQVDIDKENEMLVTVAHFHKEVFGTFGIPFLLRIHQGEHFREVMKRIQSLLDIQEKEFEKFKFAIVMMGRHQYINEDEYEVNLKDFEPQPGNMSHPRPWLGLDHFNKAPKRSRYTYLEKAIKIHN
In short: as §1

USP8 = biological target: T5, USP8 (UniProt P40818)
T5 sequence (whole entry): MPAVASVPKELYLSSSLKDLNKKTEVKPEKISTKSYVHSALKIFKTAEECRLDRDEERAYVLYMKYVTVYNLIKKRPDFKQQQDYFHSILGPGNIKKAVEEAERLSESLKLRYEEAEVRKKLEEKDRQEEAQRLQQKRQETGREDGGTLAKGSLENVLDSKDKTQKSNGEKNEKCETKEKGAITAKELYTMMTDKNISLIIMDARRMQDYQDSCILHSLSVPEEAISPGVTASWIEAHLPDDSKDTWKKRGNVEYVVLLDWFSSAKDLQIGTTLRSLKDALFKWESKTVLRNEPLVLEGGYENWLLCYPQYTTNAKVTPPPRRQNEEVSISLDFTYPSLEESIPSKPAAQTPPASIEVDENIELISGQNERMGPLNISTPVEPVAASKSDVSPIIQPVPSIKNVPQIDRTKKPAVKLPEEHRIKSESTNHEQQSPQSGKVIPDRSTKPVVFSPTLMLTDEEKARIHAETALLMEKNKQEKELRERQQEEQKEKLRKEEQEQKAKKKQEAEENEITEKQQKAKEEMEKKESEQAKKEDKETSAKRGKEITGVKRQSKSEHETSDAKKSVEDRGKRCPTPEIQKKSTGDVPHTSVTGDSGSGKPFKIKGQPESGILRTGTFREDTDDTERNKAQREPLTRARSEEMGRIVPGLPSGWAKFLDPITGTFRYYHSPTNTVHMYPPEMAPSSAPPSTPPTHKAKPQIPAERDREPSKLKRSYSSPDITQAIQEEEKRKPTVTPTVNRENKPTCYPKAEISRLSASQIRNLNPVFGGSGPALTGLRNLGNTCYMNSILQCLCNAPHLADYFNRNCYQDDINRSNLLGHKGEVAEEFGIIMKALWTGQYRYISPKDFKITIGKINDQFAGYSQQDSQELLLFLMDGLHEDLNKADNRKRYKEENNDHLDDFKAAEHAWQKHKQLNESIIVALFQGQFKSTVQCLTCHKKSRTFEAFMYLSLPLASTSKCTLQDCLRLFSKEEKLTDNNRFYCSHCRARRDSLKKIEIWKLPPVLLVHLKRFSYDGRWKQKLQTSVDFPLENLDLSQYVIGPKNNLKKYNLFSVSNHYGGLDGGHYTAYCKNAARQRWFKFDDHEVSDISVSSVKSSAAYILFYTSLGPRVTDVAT
In short: as §1

USP9X = USP9X (UniProt Q93008)
In short: as §1

UniProt O00487 = biological target: UniProt O00487
UniProt O00487, sequence (O00487 whole entry): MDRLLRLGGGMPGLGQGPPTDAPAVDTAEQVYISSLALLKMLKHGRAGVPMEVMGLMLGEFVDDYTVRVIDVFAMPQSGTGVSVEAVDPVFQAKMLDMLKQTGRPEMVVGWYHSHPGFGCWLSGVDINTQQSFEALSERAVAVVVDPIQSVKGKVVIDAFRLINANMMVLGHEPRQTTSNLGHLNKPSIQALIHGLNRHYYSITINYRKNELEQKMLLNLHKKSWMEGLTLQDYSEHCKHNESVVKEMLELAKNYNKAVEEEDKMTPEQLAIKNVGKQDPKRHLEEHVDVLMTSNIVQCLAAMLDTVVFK
In short: as §1

Measured: log2 ratio of Biotin-Ahx-Ub-VS probe labelling

Cl.O=C(CCl)N1CCn2cncc2C1
inactive: USP42 0.404 | USP46 -0.137 | USP47 0.174 | USP48 -0.0876 | USP5 -0.362 | USP54 0.158 | USP7 -0.527 | USP8 -0.217 | USP9X -0.0687 | UniProt O00487 -0.0669
